This is an account of results in PubChem BioAssay AID686978 (National Center for Advancing Translational Sciences (NCATS), 2013).

The whole screen tested about 420,000 compounds, of which about 64,000 (15%) were called active. Roughly 27% stayed inconclusive and do not appear here. Calls follow the shape of the dose curve; as a rule, active = well fitted inhibition curve with a large enough effect; inconclusive = small, poorly fitted or top-dose-only effect; inactive = flat fitted curve, though single readings scatter. Not all results are given here. Where a call stands in place of a potency, no number is given.
Potency is read from the fitted curve at half-maximal effect.

The experiment is described as follows: qHTS for Inhibitors of human tyrosyl-DNA phosphodiesterase 1 (TDP1): qHTS in cells in absence of CPT. Also: nearly all actives have a fitted effect of over 55% in size. To be noted: DT40 Tdp1-/- hTDP1 cells, no CPT, ATP luminescence, 48 h; activity change, negative = growth inhibition: at 46.2 µM (top of the series). The method in brief:
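Chicken DT40 Tdp1-/- cells stably complemented with human TDP1 were seeded at 400 cells/well with DMSO in place of 20 nM camptothecin. After compound pinning, cells grew at least 48 hr at 37 °C; viability read by CellTiter-Glo luminescence.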
For orientation: qHTS replaces the single test concentration by a dilution series.
In the case of `CCn1c(SCc2ccc(C)cc2)nnc1-c1nn(-c2ccccc2)ccc1=O`, the Potency entry was “inactive”.
For `O=S(=O)(Nc1ncccn1)c1ccc(NS(=O)(=O)c2cccc(Cl)c2Cl)cc1` the value was “inactive”; for `Cc1ccc(-n2c(Cc3cccs3)nnc2SCC(=O)OC(C)C)cc1`, “inactive”.
The figure for `Cc1ccc(Cn2c(C)c3cnn(CC(=O)NCc4ccccc4)c(=O)c3c2C)cc1` is 2.91 µM (active); for `CCC(C(=O)Nc1c(C)cccc1C)n1c(-c2cc(C)cs2)nc2ccccc21` (stereo not given) it is “inactive”; for `O=C(O)c1n[nH]nc1-c1ccccc1` it is “inactive”.
For `COc1cc(C2C(C(=O)OCCC#N)=C(C)NC3=C2S(=O)(=O)c2ccccc23)cc(OC)c1OC` (stereo not given), the Potency result was “inactive”.
For `O=C(NNC(=O)c1cc(-c2ccccc2Cl)nc2ccccc12)c1csc(N2CCOCC2)n1` the value was “inactive”.
For `O=C(Nc1cccc(-c2nc3ccccc3o2)c1)c1cccc(Br)c1` the value was 20.6 µM (active); for `O=C(CSc1ccc(-c2cccs2)nn1)Nc1ccccc1F`, “inactive”.
For `COc1ccc(/C=C2\SC(=S)N(CCC(=O)Nc3cccc(C(=O)O)c3)C2=O)cc1OC` the value was “inactive”.
On to `Cc1ccc(NC(=O)Cn2sc3ccccc3c2=O)cc1`, for which the Potency was 4.61 µM (active).
For `CCc1nnc(NC(=O)C2CC(=O)N(c3ccc4c(c3)OCCO4)C2)s1` (stereo not given) the value was 18.4 µM (active); for `Cc1ccccc1NC(=O)NCC1CCN(Cc2cccc(Cl)c2)CC1`, “inactive”.
The entry for `COc1ccccc1N1CCN(/N=C/c2ccc(O)cc2O)CC1` is “inactive”; for `COc1cc(OC)cc(C(=O)NCC(=O)N2CCCCCCC2)c1` it is “inactive”; for `COCCNC(=O)C(c1ccc(C)o1)N(Cc1ccccc1)C(=O)Cn1nnc2ccccc21` (stereo not given) it is “inactive”.
The entry for `CCN(C(=O)COC(=O)c1sccc1C)c1c(N)n(Cc2ccccc2)c(=O)[nH]c1=O` is “inactive”.
For `CCCN(CCC)c1c([N+](=O)[O-])c(=O)oc2ccccc12`, the Potency entry was “inactive”.
For `CCc1nc2c(OCC(N)=O)cccn2c1N(C)C(=O)c1ccc(OC)cc1`, the Potency entry was “inactive”.
Turning to `CCc1ccccc1NC(=O)CSc1nnc(-c2ccncc2)o1`, the Potency result was “inactive”.
For the molecule `Cc1sc(NC(=O)C2=COCCO2)c(C#N)c1C`, the Potency entry is “inactive”.
The entry for `CCCCN(C(=O)c1ccc(S(=O)(=O)N2CCOCC2)cc1)C1CCS(=O)(=O)C1` (stereo not given) is “inactive”; for `COc1ccccc1N(CC(=O)NC1CCCC1)C(=O)C1(C)CC(=O)N=C2C=CC(C)=CN21` (stereo not given) it is “inactive”.
The figure for `Cc1ccc(S(=O)(=O)CCC(=O)Nc2nnc(CC(C)C)s2)cc1` is 16.4 µM (active).
The entry for `Cc1ccc(Cc2nc(-c3cccc(C)c3)no2)cc1` is “inactive”; for `CC1CCCN(CC(O)COc2ccc3c(c2)OCO3)C1` (stereo not given) it is “inactive”.
For `CSc1ccc(CN2CCC2(C)C(=O)Nc2ccc(C)c(O)c2)cc1` (stereo not given), the Potency was 18.4 µM (active).
On to `COc1ccccc1N1CCN(S(=O)(=O)c2ccc(Cl)cc2)CC1`, for which the Potency entry was “inactive”.
In the case of `COCCN(C(=O)CC1CCCCC1)c1c(N)n(CC(C)C)c(=O)[nH]c1=O`, the Potency result is “inactive”.
For `Cc1ccc(S(=O)(=O)N2CCOCC2)cc1C(=O)NC(=S)N(Cc1ccccc1)C(C)C` the value was “inactive”; for `Cc1ccc([C@H]2N[C@]3(CCCN(CC4CCCCC4)C3=O)[C@H]3C(=O)N(Cc4ccccc4)C(=O)[C@@H]23)cc1`, 23.1 µM (active).
For `O=C(OCc1nnc(-c2ccccc2)o1)c1ccc2c(c1)C(=O)N(CCc1ccccc1)C2=O` the value was “inactive”; for `COC(=O)/C=C(\Oc1ccccc1)C1(O)CCCCC1`, “inactive”; for `CSc1ncc(Sc2ccccc2)c(C(=O)O)n1`, “inactive”.
For `CCCCCCCNc1ccc(/C=C/c2ccnc3ccccc23)cc1` the value was 10 µM (active); for `CN1CCN(CCNC(=O)Nc2ccccc2[N+](=O)[O-])CC1`, “inactive”.
As to `O=c1[nH]nc(Cc2ccccn2)c2ccccc12`, the Potency entry was “inactive”.
`Cc1cccc(NC(=S)NCc2ccc3[nH]c4c(c3c2)CCCC4)c1`: the Potency was 18.4 µM (active).
On to `COC(=O)CN1C(=O)[C@H]2[C@@H](/C=C/c3ccccc3)N3C(=O)CN(Cc4ccccc4)C(=O)[C@@]3(Cc3ccccc3)[C@H]2C1=O`, for which the Potency entry is “inactive”.
The entry for `COc1cc(-c2nnc(NC(=O)CS(=O)(=O)c3ccc(Cl)cc3)o2)cc(OC)c1OC` is “inactive”; for `O=C(CN1CCCSc2ccccc21)N1CCN(S(=O)(=O)c2ccccc2)CC1` it is “inactive”; for `Cc1nc2nc3c(cn2n1)C(=O)CC(c1ccccc1)C3` (stereo not given) it is “inactive”.
As for `Cc1noc(C)c1C(=O)OCC(=O)N1CCN(S(=O)(=O)c2ccc3ccccc3c2)CC1`, the Potency entry was “inactive”.
The entry for `COc1ccc(CCNS(=O)(=O)c2cc3c(cc2C)NC(=O)CO3)cc1OC` is “inactive”.
In the case of `C[C@H](CO)N1C[C@H](C)[C@@H](CN(C)S(=O)(=O)c2ccc(F)cc2)OCc2cnnn2CCCC1=O`, the Potency result was “inactive”.
For `COc1ccc(C)cc1NC(=O)NCc1ccccn1`, the Potency result is “inactive”.
`O=C(NNC(=O)C1C2CCC(C2)C1C(=O)O)c1ccc(Cl)cc1` (stereo not given): the Potency result is “inactive”.
On to `COc1ccc(N2CC(C(=O)NCCS(=O)(=O)N3CCN(c4ccccc4)CC3)CC2=O)cc1` (stereo not given), for which the Potency result was “inactive”.
The figure for `CCN(CC)CCCC(C)n1c2nc(=O)[nH]c(=O)c-2nc2cc(Cl)ccc21` (stereo not given) is 8.2 µM (active); for `Cc1nc(SCC(=O)Nc2cc(C)on2)c2c(C)c(C)sc2n1` it is “inactive”.
The entry for `O=C(COC(=O)CNC(=O)C1CCCCC1)NCc1ccccc1` is “inactive”.
Turning to `Cc1sc2c(c1C)c(=O)n(-c1ccccc1)c(=O)n2CC(=O)NCC1CCCO1` (stereo not given), the Potency entry is “inactive”.
With `Cc1ccc(CN2CCN(c3ncccn3)CC2)c(C)c1`, the Potency result was “inactive”.
For `CCCCNC(=O)C(C)N(CCN(C)C)C(=O)CCCCCN1C(=O)NC(c2ccc(Cl)cc2)C(C(=O)OCc2ccccc2)=C1C` (stereo not given) the value was 16.4 µM (active).
For `Cc1ccc(NC(=O)C(C)OC(=O)C2CC3CCCC(C2)C3=O)cc1S(=O)(=O)N1CCOCC1` (stereo not given) the value was “inactive”; for `Cc1cccc(C(=O)c2cccc(C)c2)c1`, “inactive”; for `CCOc1ccc(S(=O)(=O)N2CCC(C(=O)NCC(=O)Nc3cccc(Cl)c3C)CC2)cc1`, “inactive”.
For `O=C(COc1ccc(Cl)cc1)N1CCN(c2cccc(C(F)(F)F)c2)CC1` the value was 20.6 µM (active); for `CC(C)Nc1nnc(SCC(=O)c2c[nH]c3ccccc23)s1`, “inactive”.
Consider `Cc1cc(NC(=O)COC(=O)c2ccc(F)c(S(=O)(=O)N3CCOCC3)c2)no1`, for which the Potency entry is “inactive”.
For `O=C(COc1ccc(F)cc1)N(CC1=CCS(=O)(=O)C1)c1ccccc1` the value was “inactive”.
For `C=CCn1nc(-c2ccccc2)c2c(C)onc2c1=O` the value was “inactive”; for `Cc1ccc(C(=O)NC(=S)Nc2ccccc2C)cc1`, “inactive”; for `CC1Cc2ccccc2N1S(=O)(=O)c1c(N)n(C)c(=O)n(C)c1=O` (stereo not given), “inactive”.
The entry for `COc1ccc(/C=C2/S/C(=N/N=C3\CC4CCC3(C)C4(C)C)NC2=O)cc1` (stereo not given) is “inactive”; for `Cc1[nH]n(-c2ccc(Cl)cc2)c(=O)c1/C=N/n1c(C)nc2ccccc2c1=O` it is 18.4 µM (active); for `CN(C)CCNC(=O)c1[nH]nc2c1CCc1ccccc1-2` it is “inactive”.
`COc1ccccc1OCC(=O)OCc1cc(-c2ccco2)on1`: the Potency result is “inactive”.
The figure for `COc1ccccc1CN1CCC(CNC(=O)c2cnn(-c3ccccc3Cl)c2C2CCN(C(=O)OC(C)(C)C)CC2)CC1` is 8.2 µM (active); for `O=C(CSc1nnc2scc(-c3ccc(F)cc3)n12)NCc1ccco1` it is “inactive”; for `COc1ccc(CC(=O)Nc2nnc3n2CCS3)cc1OC` it is “inactive”.
For `Cc1ccc(S(=O)(=O)N2CC[C@H]3[C@@H](C2)C(=O)C[C@@H](c2ccccc2)N3S(=O)(=O)c2ccc(C)cc2)cc1` the value was “inactive”.
The entry for `O=C(CCN1C(=O)/C(=C/c2cccs2)SC1=S)NNC(=O)c1cccc(O)c1` is “inactive”; for `COc1ccccc1N1CCN(C(CNC(=O)C(=O)NCc2ccc(C)cc2)c2cccnc2)CC1` (stereo not given) it is 2.06 µM (active).
As to `O=C(CCc1ccccc1)NNc1ccc(F)cc1`, the Potency entry was “inactive”.
For `c1ccc2cc3c(NCCN4CCOCC4)ccnc3cc2c1` the value was 20.6 µM (active); for `N#Cc1cc2[nH]c(=O)c(=O)[nH]c2cc1[N+](=O)[O-]`, “inactive”.
For `Cn1c(=O)n(Cc2c(F)cccc2Cl)c(=O)c2c1nc1n2CCN1c1ccc(F)cc1` the value was “inactive”; for `CC(=O)Nc1ccc(NC(=O)CCN2C(=O)C3CC=CCC3C2=O)cc1` (stereo not given), “inactive”.
For `O=C(COC(=O)CCCSc1nc2ccccc2[nH]1)Nc1ccc(Oc2ccccc2)cc1` the value was “inactive”; for `CCOC(=O)C1CCN(C(=O)Nc2ccc(C)c(Cl)c2)CC1`, “inactive”; for `Cc1ccc2cccc(S(=O)(=O)N3CCN(c4ccccc4F)CC3)c2n1`, “inactive”.
`O=C(NNC1=C(C(=O)C(F)(F)F)CCC1)c1ccncc1`: the Potency is 1.64 µM (active).
The entry for `CCCCCN1CC(O)=C(c2ccccc2)C1=N` is “inactive”; for `CCOC(=O)c1c(C)oc2cc(Br)c(OCC(N)=O)cc12` it is “inactive”; for `CCOc1ccc2nc(Nc3nc4ccc(NC(C)=O)cc4s3)sc2c1` it is 10.3 µM (active).
The entry for `CCOC(=O)c1c(NC(=O)CSc2nnc(C)c(=O)[nH]2)sc2c1CCC2` is “inactive”; for `CCCCOc1ccc(C(C)(O)CCN2CCOCC2)cc1` (stereo not given) it is “inactive”; for `CCC(=O)OCCNc1nc(-c2ccccc2)nc2ccccc12` it is “inactive”.
For `COc1cc2[nH]c(=O)n(CCC(=O)NC3CCN(Cc4ccccc4)CC3)c(=O)c2cc1OC` the value was “inactive”; for `CCCCC(=O)Nc1ccc2c(c1)C(=O)NC2=O`, “inactive”.
For the molecule `Cn1nnnc1SCc1cc(=O)[nH]c2ccccc12`, the Potency result was “inactive”.
The figure for `CC(=O)c1ccc(-c2cnc3c(NC=O)cc(-c4cccc(NS(C)(=O)=O)c4)cn23)cc1` is 20.6 µM (active); for `Cc1cc(NC(=O)CC(C)C)cc(-c2nc3ncccc3o2)c1O` it is “inactive”; for `Cc1nc(N2CCCC2C(=O)O)c2oc3ccccc3c2n1` (stereo not given) it is “inactive”.
The entry for `CC(C)Cn1c(=O)c2ccccc2n2c(CCC(=O)NCc3ccccn3)nnc12` is “inactive”.
For `CCCCC(=O)Nc1ccc(C(=O)NCCCn2ccnc2)cc1` the value was “inactive”; for `O=C(c1cc(-c2ccc(F)cc2)on1)N1CCN(c2ccc(F)cc2)CC1`, “inactive”.
Turning to `COCCNC(=O)CCCN1C(=O)c2ccccc2Sc2ncccc21`, the Potency entry was “inactive”.
